# Test results as given in PubChem BioAssay.
# Where “and” joins values, the source holds several entries; their conditions need not be identical. Equal values may be shown once. Calls of active or inactive are those of the source.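 How the source made its calls, unless noted: active means normalized viability below 100% at a tested concentration; inactive means the rest.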
# Tests used:
# [1] = stimulators of nuclear beta-catenin in C2C12, primary screen, imaging, WNT3A-conditioned medium, mouse C2C12, NPC library (AID 1117326; in the data active means nuclear beta-catenin stimulation mostly above about 4.2%, no sharp cut-off; inactive means mostly below about 10%); details: stronger effect = higher value
# [2] = stimulators of insulin release from INS-1E, primary screen, cell-based, 5 mM glucose, NPC library (AID 1117329;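 active means compound raises insulin release from rat beta cells at 5 mM glucose, no numeric limit stated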); details: rat INS-1E insulin secretion, at 10 µM, stronger effect = higher value
# [3] = growth inhibition of GSK3B-pretreated HCT116 cells – cell-based, CellTiter-Glo, 0.2 to 20 µM (AID 1117336;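 active means compounds lowering colon cancer cell viability after pretreatment blocking the GSK3B kinase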); details: HCT116 viability after GSK3B inhibitor, at 20 µM, stronger effect = higher value
# [4] = inhibition of endothelial tube formation, primary screen, imaging, VEGF stimulated, CD31 staining, tube area, NPC library (AID 1117340;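 active means compound that reduces growth-factor-driven endothelial tube area in a mixed cell culture, no cutoff stated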); details: VEGF-stimulated ADSC/ECFC co-culture, at 10 µM, stronger effect = higher value
# [5] = glucagon-like peptide 1 release enhancers, primary assay, NCI-H716 cell line, NPC library (AID 1117341;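 active means compound raises GLP1 secretion from the human gut endocrine cells, with no numeric limit stated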); details: NCI-H716 cells, at 10 µM, stronger effect = higher value
# [6] = HCT116 colon cancer cell growth inhibition, primary screen, CellTiter-Glo luminescence, NPC library (AID 1117342;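 active means compounds that lower survival of HCT116 colon cancer cells in the luminescence readout, no numeric limit stated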); details: at 20 µM (top of the series)
# [7] = CellTiter-Glo luminescent readout of SW480 viability loss, NPC library primary (AID 1117343;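 active means compounds that lower viability of the colon cancer cells in the luminescence readout, with no numeric limit stated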); details: CellTiter-Glo luminescence; at 20 µM (top of the series) unless noted
# [8] = decreased DLD-1 cellular survival, CellTiter-Glo luminescent readout, NPC compound collection, primary HTS (AID 1117346;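 active means compounds that lower survival of DLD-1 colon cancer cells in the luminescence readout, no cutoff given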); details: DLD-1 viability, CellTiter-Glo luminescence; at 20 µM (top of the series)
# [9] = differential killing of epithelial or mesenchymal cells, primary screen, imaging, PC-3E GFP, TEM4-18 mCherry, co-culture (AID 1345086;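 active means compounds killing one labelled cell type while sparing the other, by normalised counts and ratio limits, not self-fluorescent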;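 on all read-outs here: cells exposed to compound for 72 h before imaging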;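 on red/green cell ratio (normalised): normalised mesenchymal count divided by normalised epithelial count so high means epithelial killing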); details: imaging cell counts, at 1 µM; for red/green cell ratio (normalised): actives lie on both sides, counts scaled to control wells, 1 = unselective
# [10] = sensitizers of A549 cells to miR-34 induction, primary screen, imaging, A549 dox-inducible miR-34, nuclei and caspase counts (AID 1347080;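 active means compounds whose cell count with miR-34 switched on is under 0.7 times the count with it off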); details: A549 miR-34 inducible, Hoechst nuclei count, 48 h
# [11] = survival rescue of mitochondrial mutant cells in low glucose, primary screen, MELAS cybrids, Rieske KO mouse fibroblasts, CellTiter-Glo (AID 1508586;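 active means mean z-score across replicates of 1.96 or higher in either the MELAS or the Rieske mutant cell line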;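 further: z relative to plate mean and SD of compound and empty wells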)
# [12] = ovarian cancer cell viability with rucaparib, profiling panel, oncology-focused library, rucaparib conditional (AID 1508598); details: patient-derived ovarian cancer cells, CellTiter-Glo viability, 144 h, stronger effect = lower value
# [13] = liver-stage malaria parasite growth inhibition, primary screen, cell-based, HepG2, luciferase luminescence, HepG2 viability (AID 624349; in the data active means parasite load remaining mostly below about 12%, no sharp cut-off; inactive means mostly above about 10%;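 further: 100% = mean of DMSO negative control wells on the same plate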); details: P. berghei liver stage in HepG2, luciferase luminescence, concentration not given here; parasite load remaining: stronger effect = lower value; viability: measured here: HepG2 viability without parasites
# [14] = molecular target: NAD(+) hydrolase SARM1 (Homo sapiens) (UniProt Q6SZW1); assay: SARM1 TIR NADase inhibitors, cell lysate, NAD-Glo luminescence (AID 1508614;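 active means compound whose remaining NAD level is above about 45 nM, limit read from the data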); details: SAM-TIR HEK293T lysate NADase, at 1 µM, stronger effect = higher value
# [15] = hESC survival regulators, cell-based (AID 493140; call rule not given here;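 further: cells exposed to compounds for four days before counting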); details: human embryonic stem cell survival screen; stronger effect = higher value
# [16] = measured here: epithelial PC-3E GFP cell survival
# [17] = measured here: mesenchymal TEM4-18 mCherry cell survival
# [18] = stronger effect = lower value, cell number ratio, induced over uninduced
# [19] = measured here: relative caspase fold change +Dox/-Dox
# [20] = measured here: total cells with miR-34 induction, stronger effect = lower value
# [21] = measured here: total cells without miR-34 induction
# [22] = MELAS cybrid survival, CellTiter-Glo 48 h, stronger effect = higher value
# [23] = Rieske KO mouse fibroblast survival, CellTiter-Glo 72 h
# NAD(+) hydrolase SARM1 (Homo sapiens), sequence (Q6SZW1 whole entry, looked up): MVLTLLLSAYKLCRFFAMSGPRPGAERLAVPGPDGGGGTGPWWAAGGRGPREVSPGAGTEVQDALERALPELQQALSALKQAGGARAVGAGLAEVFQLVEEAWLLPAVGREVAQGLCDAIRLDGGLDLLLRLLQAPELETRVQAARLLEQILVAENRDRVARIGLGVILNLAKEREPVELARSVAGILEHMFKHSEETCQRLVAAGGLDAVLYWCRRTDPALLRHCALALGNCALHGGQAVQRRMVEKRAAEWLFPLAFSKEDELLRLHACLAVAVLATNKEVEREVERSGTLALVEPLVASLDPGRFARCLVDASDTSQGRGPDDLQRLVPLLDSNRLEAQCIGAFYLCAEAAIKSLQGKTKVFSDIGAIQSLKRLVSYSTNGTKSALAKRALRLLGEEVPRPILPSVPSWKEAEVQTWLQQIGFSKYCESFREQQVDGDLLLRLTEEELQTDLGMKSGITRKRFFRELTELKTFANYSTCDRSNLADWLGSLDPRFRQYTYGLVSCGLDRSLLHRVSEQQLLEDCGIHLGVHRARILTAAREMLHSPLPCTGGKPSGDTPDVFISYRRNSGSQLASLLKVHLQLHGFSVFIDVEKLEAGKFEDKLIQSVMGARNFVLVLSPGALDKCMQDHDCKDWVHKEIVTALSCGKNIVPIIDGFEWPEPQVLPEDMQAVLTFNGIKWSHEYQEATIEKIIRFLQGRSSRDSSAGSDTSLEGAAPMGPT
smiles,measurement,setting,value
COc1cc2ncnc(Nc3ccc(F)c(Cl)c3)c2cc1OCCCN1CCOCC1,nuclear beta-catenin stimulation,[1]; at 10 µM,78.2% (active)
same,nuclear beta-catenin stimulation,"[1]; stimulation, at 2 µM",2.5%
same,insulin secretion stimulation,[2],0.7% (inactive)
same,viability decrease,[3],44.5% (inactive)
same,tube area decrease,[4],65.5% (active)
same,GLP1 secretion stimulation,[5],-2.9% (inactive)
same,inhibition of viability,[6],98.7% (active)
same,viability decrease (inhibition),[7],101% (active)
same,viability decrease (inhibition),[8],98.1% (active)
same,red/green cell ratio (normalised),[9],1.15 (inactive)
same,normalised cell number,[9]; [16],0.79
same,normalised cell number,[9]; [17],0.91
same,fold change,[10]; [18],0.786 (inactive) and 0.938 (inactive) and 0.793 (inactive)
same,fold change,[10]; [19],1.64 and 1.38 and 1.39
same,cell count,[10]; [20],4800 and 6990 and 6580
same,cell count,[10]; [21],6110 and 7460 and 8300
same,z-score,[11]; [22],-0.609 (inactive) and 0.334 and 0.781 (inactive)
same,z-score,[11]; [23],-0.845 and 2.09 and 1.88
same,viability,"[12]; at 0.000305 µM, OCI-C5x cells, with rucaparib 10 µM, 100% = cells with rucaparib alone",94.6% (active)
same,viability,"[12]; at 0.000305 µM, OCI-C5x cells, without rucaparib",94.5% (active)
same,viability,"[12]; at 0.000305 µM, OCI-P5x cells, with rucaparib 20 µM, 100% = cells with rucaparib alone",100% (inactive)
same,viability,"[12]; at 0.000305 µM, OCI-P5x cells, without rucaparib",100% (inactive)
same,viability,"[12]; at 0.00122 µM, OCI-C5x cells, with rucaparib 10 µM, 100% = cells with rucaparib alone",98.1% (active)
same,viability,"[12]; at 0.00122 µM, OCI-C5x cells, without rucaparib",93.8% (active)
same,viability,"[12]; at 0.00122 µM, OCI-P5x cells, with rucaparib 20 µM, 100% = cells with rucaparib alone",106% (inactive)
same,viability,"[12]; at 0.00122 µM, OCI-P5x cells, without rucaparib",100% (inactive)
same,viability,"[12]; at 0.00488 µM, OCI-C5x cells, with rucaparib 10 µM, 100% = cells with rucaparib alone",95.1% (active)
same,viability,"[12]; at 0.00488 µM, OCI-C5x cells, without rucaparib",102% (inactive)
same,viability,"[12]; at 0.00488 µM, OCI-P5x cells, with rucaparib 20 µM, 100% = cells with rucaparib alone",95.6% (active)
same,viability,"[12]; at 0.00488 µM, OCI-P5x cells, without rucaparib",100% (inactive)
same,viability,"[12]; at 0.0195 µM, OCI-C5x cells, with rucaparib 10 µM, 100% = cells with rucaparib alone",109% (inactive)
same,viability,"[12]; at 0.0195 µM, OCI-C5x cells, without rucaparib",98% (active)
same,viability,"[12]; at 0.0195 µM, OCI-P5x cells, with rucaparib 20 µM, 100% = cells with rucaparib alone",98.7% (active)
same,viability,"[12]; at 0.0195 µM, OCI-P5x cells, without rucaparib",96.3% (active)
same,viability,"[12]; at 0.0781 µM, OCI-C5x cells, with rucaparib 10 µM, 100% = cells with rucaparib alone",101% (inactive)
same,viability,"[12]; at 0.0781 µM, OCI-C5x cells, without rucaparib",92% (active)
same,viability,"[12]; at 0.0781 µM, OCI-P5x cells, with rucaparib 20 µM, 100% = cells with rucaparib alone",98.6% (active)
same,viability,"[12]; at 0.0781 µM, OCI-P5x cells, without rucaparib",100% (active)
same,viability,"[12]; at 0.313 µM, OCI-C5x cells, with rucaparib 10 µM, 100% = cells with rucaparib alone",101% (inactive)
same,viability,"[12]; at 0.313 µM, OCI-C5x cells, without rucaparib",99.7% (active)
same,viability,"[12]; at 0.313 µM, OCI-P5x cells, with rucaparib 20 µM, 100% = cells with rucaparib alone",88.2% (active)
same,viability,"[12]; at 0.313 µM, OCI-P5x cells, without rucaparib",101% (inactive)
same,viability,"[12]; at 1.25 µM, OCI-C5x cells, with rucaparib 10 µM, 100% = cells with rucaparib alone",103% (inactive)
same,viability,"[12]; at 1.25 µM, OCI-C5x cells, without rucaparib",94.5% (active)
same,viability,"[12]; at 1.25 µM, OCI-P5x cells, with rucaparib 20 µM, 100% = cells with rucaparib alone",98.4% (active)
same,viability,"[12]; at 1.25 µM, OCI-P5x cells, without rucaparib",97.2% (active)
same,viability,"[12]; at 5 µM, OCI-C5x cells, with rucaparib 10 µM, 100% = cells with rucaparib alone",56.7% (active)
same,viability,"[12]; at 5 µM, OCI-C5x cells, without rucaparib",72% (active)
same,viability,"[12]; at 5 µM, OCI-P5x cells, with rucaparib 20 µM, 100% = cells with rucaparib alone",86.8% (active)
same,viability,"[12]; at 5 µM, OCI-P5x cells, without rucaparib",99.3% (active)
NCCCNCCSP(=O)(O)O,parasite load remaining,[13],26.6% (inactive)
same,viability,[13],110%
same,nuclear beta-catenin stimulation,[1]; at 10 µM,-1.3% (inactive)
same,nuclear beta-catenin stimulation,"[1]; stimulation, at 2 µM",0.9%
same,insulin secretion stimulation,[2],3% (inactive)
same,viability decrease,[3],-4.2% (inactive)
same,tube area decrease,[4],-8.5% (inactive)
same,GLP1 secretion stimulation,[5],-1.2% (inactive)
same,inhibition of viability,[6],2.2% (inactive)
same,viability decrease (inhibition),[7],0.3% (inactive)
same,viability decrease (inhibition),[8],0% (inactive)
same,red/green cell ratio (normalised),[9],1.19 (inactive)
same,normalised cell number,[9]; [16],1.03
same,normalised cell number,[9]; [17],1.23
same,fold change,[10]; [18],1.03 (inactive) and 0.865 (inactive)
same,fold change,[10]; [19],1.84 and 1.27
same,cell count,[10]; [20],10300 and 9430
same,cell count,[10]; [21],10000 and 10900
same,z-score,[11]; [22],0.141 (inactive) and 0.413 (inactive)
same,z-score,[11]; [23],-0.0647 and -0.947
same,remaining NAD,[14],10 nM (inactive)
OC(CCN1CCCCC1)(c1ccccc1)C1CC2C=CC1C2 (stereo not drawn),survival,[15],9.67 (inactive)
same,parasite load remaining,[13],61.4% (inactive) and 36.1% (inactive)
same,viability,[13],78.3% and 106%
same,nuclear beta-catenin stimulation,[1]; at 10 µM,0.3% (inactive)
same,nuclear beta-catenin stimulation,"[1]; stimulation, at 2 µM",-0.7%
same,insulin secretion stimulation,[2],4.5% (inactive)
same,viability decrease,[3],-65.7% (inactive)
same,tube area decrease,[4],1.4% (inactive)
same,GLP1 secretion stimulation,[5],-4% (inactive)
same,inhibition of viability,[6],36.4% (inactive)
same,viability decrease (inhibition),[7],39.6% (inactive)
same,viability decrease (inhibition),[8],2.7% (inactive)
same,red/green cell ratio (normalised),[9],0.98 (inactive)
same,normalised cell number,[9]; [16],0.85
same,normalised cell number,[9]; [17],0.83
same,fold change,[10]; [18],1.01 (inactive) and 0.963 (inactive) and 0.83 (inactive)
same,fold change,[10]; [19],1.73 and 0.774 and 4.12
same,cell count,[10]; [20],10100 and 7400 and 10600
same,cell count,[10]; [21],9960 and 7680 and 12700
same,z-score,[11]; [22],-0.399 (inactive)
same,z-score,[11]; [23],0.122
same,remaining NAD,[14],10 nM (inactive)
